Test in all cases: NCI-60 one-dose screen, 48 h (100 = growth as untreated, 0 = no growth, -100 = all killed)
Holding throughout (settings): 10 µM unless noted

Test [1] concerns NCI-H23 lung.
In test [2] the test system is NCI-H226 lung.
Test [3] relates to NCI-H322M lung.
In test [4] the test system is HOP-62 NSCLC.
Test [5] has as its system NCI-H460 lung.
The test system of test [6] is HOP-92 NSCLC.
For test [7], the system named is NCI-H522 lung.
For test [8], the system named is A549/ATCC NSCLC.
For test [9], the system named is 786-0 renal.
Test [10] relates to DU-145 prostate.
Test [11] concerns K-562 leukemia.
In test [12] the test system is MALME-3M melanoma.
For test [13], the system named is MDA-MB-231 breast.
In test [14] the test system is SF-268 CNS.
The subject of test [15] is SF-295 CNS.
Test [16] relates to SF-539 CNS.
The test system of test [17] is M14 melanoma.
Test [18] deals with RXF 393 renal.
The test system of test [19] is UACC-257 melanoma.

This is part of a sample that, as a whole, favours compounds with a hit. Of some 83,000 tested, about 20% had one in any assay.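 Single-dose data. Exposure time 48 hours. Values below 10 considered active.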 Unmarked numbers belong to inactive results. Active and inactive are the calls of the source.

Turning to `C=CC(=O)N[C@@H](Cc1ccc(-c2cc(Cl)cc(Cl)c2)cc1)[C@@H](O)[C@H](O)C(=O)O`, the growth in test [1] is 99.9%; in test [2], 84.9%; in [3], 105%; in test [4], 79%; in [5] it was 105%; in test [6], 93.9%. In addition, the growth was 67.7% in test [7]; 79% in test [8]; 98.6% in test [9]; 109% in test [10]; 101% in test [11]; 96.6% in test [12]. Also, the growth was 104% in test [13]; 101% in test [14]; 100% in test [15]; 94.9% in test [16]; 99.4% in test [17].
For the compound `CC(C)CCC[C@@H](C)[C@H]1CCC2C3=CCn4c(=O)ccc(=O)n4C3CC[C@@]21C` (some centres undefined), the growth in test [1] was -55.4% (active); in test [2] it was -91.8% (active); in [3], -55.3% (active); in test [4], -93.3% (active); in [5], -89.9% (active); in [6], -94% (active). Moreover, the growth in test [7] was -66.1% (active); in [8] it was -79.3% (active); in [9], -100% (active); in test [10], -93.7% (active); in [11], -40% (active); in test [13] it was -89.2% (active). In addition, the growth in test [18] was -76% (active); in test [14], -91.6% (active); in [15], -92.3% (active); in [16], -99.5% (active); in [19] it was -79.3% (active); in test [17], -98% (active).
Turning to `O=C(O)CC1Sc2ccccc2NC1=O` (centres undefined), the growth is 89.1% in [1]; 95.2% in [2]; 104% in test [3]; 96.3% in [4]; 195% in test [5]; 73.1% in test [6]. Also, the growth in [7] was 81%; in test [8], 106%; in test [9], 108%; in test [10], 116%; in test [11], 70.4%; in test [12], 106%. For the same compound, the growth in [13] was 108%; in test [14] it was 100%; in [15], 104%; in [16] it was 145%; in test [19], 98.5%; in [17], 89.5%.
In the case of `Nc1nc(N)c(-c2ccc(Cl)cc2)c(/C=C/c2ccc([N+](=O)[O-])cc2)n1`, the growth in test [1] is 90.8%; in [2], 91.4%; in test [3], 46.8%; in test [4], 100%; in [5], 11.4%; in test [6], 76.1%. For the same compound, the growth in [7] was 97.4%; in test [8], 47.9%; in test [9], 99.3%; in test [10], 87.2%; in [11] it was 19.4%; in test [13], 95.4%. Further, the growth in test [18] was 74.7%; in test [14], 79.3%; in test [15], 51.5%; in [16] it was 93.5%; in test [19] it was 66.3%; in test [17], 63.6%.
On to `Cc1cc(=O)[nH]c(N/N=C/c2cc(Br)ccc2O)n1`, for which the growth in [1] is 33.7%; in [2] it was 40.5%; in test [3], -15% (active); in test [4], 48%; in test [5], -1.75% (active); in test [6] it was 55%. Further, the growth was 19.5% in test [7]; 23.4% in test [8]; 7.2% (active) in test [9]; 41.7% in [10]; 22.5% in [11]; 35.5% in test [13]. Moreover, the growth in test [18] is 70.2%; in test [14] it was 25.2%; in [15] it was 5.67% (active); in test [16] it was 16.3%; in test [19], 14.1%; in [17] it was 10%.
On to `COc1cc(C(=O)Nc2cc(O)c(CC=C(C)C)c(O)c2)cc2c1O[C@]1(C)CC[C@@H](O)C(C)(C)[C@H]1C2`, for which the growth was 38.7% in test [1]; 47.6% in test [2]; 66.4% in [3]; 6.01% (active) in test [4]; 15.6% in test [5]; -5.08% (active) in [6]. Besides, the growth is 10% in test [7]; 18.5% in test [8]; -11.7% (active) in [9]; 42% in test [10]; 58.6% in [12]; 24.1% in test [13]. Besides, the growth in test [18] is -18.5% (active); in test [14], 39.5%; in test [15] it was -52.1% (active); in test [16], -50.8% (active); in [19], 27.2%.
As for `CC(C)CCC[C@@H](C)[C@H]1CCC2C3=CCC4C(=O)C=CC(=O)C4C3CC[C@@]21C` (some centres undefined), the growth was 8.4% (active) in test [1]; 42% in test [2]; 42.6% in [3]; 12.1% in [4]; 2.88% (active) in test [5]; -28.9% (active) in [6]. The growth in [7] was -46.1% (active); in test [8], 8.75% (active); in [9], -5.66% (active); in [10], 26.6%; in test [11], 9.94% (active); in test [13] it was 28.6%. Further, the growth in test [18] was -66.6% (active); in [14], 20.4%; in [15] it was -61.2% (active); in [16], -25.6% (active); in test [19] it was -3.37% (active); in [17], 17.5%.
Take `O=C1CSC(c2ccccc2O)N1c1nnc(Cn2cnnc2)o1` (centres undefined): the growth is 77.3% in test [1]; 78.5% in test [2]; 87.3% in test [3]; 78.7% in [4]; 86.9% in test [5]; 53.9% in test [6]. In addition, the growth in test [7] was 98.1%; in test [8], 97.7%; in test [9], 25.8%; in test [10] it was 105%; in test [11] it was 82.6%; in test [12], 96.2%. For the same compound, the growth in test [13] was 73.7%; in test [14], 82.9%; in test [15], 94%; in test [16], 89.7%; in [19] it was 96.4%; in test [17] it was 69%.
Regarding `COc1cc(NC(=O)c2cccc(-c3cc(=O)c4c(OC)c(OC)c(OC)cc4o3)c2)cc(OC)c1OC`, the growth in test [1] was 48.8%; in test [2] it was 58.5%; in test [3] it was 69.5%; in [4], 37.5%; in [5], 30%; in test [6], 24.7%. In addition, the growth in test [7] is 34.7%; in [8], 43.5%; in test [9] it was 31.8%; in test [10], 54.3%; in test [11], 27.6%; in test [12], 56.4%. Moreover, the growth in test [18] was 53.2%; in test [14] it was 67.1%; in [15], 45%; in test [16], 52.6%; in test [19], 52.8%.

The record behind these values is PubChem BioAssay (NCI).
